Measured values as given in PubChem BioAssay (NCATS).
Results filed as inconclusive are left out. Activity calls are given as the source filed them. Unless noted, the call rests on the fitted dose curve; in most records, active means well fitted curve in the direction sought with a large enough effect; inconclusive means small, poorly fitted or top-dose-only effect, or another doubt; inactive means no such curve, though single readings can be large; an effect the other way counts as inactive or inconclusive.

Assays:
[1] = Validation screen for small molecules that induce DNA re-replication in MCF 10A normal breast cells (AID 463097); further: nearly all actives have a fitted effect of over 60% in size
Summary of the method: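 MCF 10A cells exposed to compound 48 hr at 37 C, 5% CO2, then Hoechst-stained 40 min. Laser-scanning imaging of nuclear DNA content (405 nm ex, 500-530 nm em); re-replication scored as rise in nuclei with elevated fluorescence intensity.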

[2] = Quantitative high throughput screen for delayed death inhibitors of the malarial parasite plastid, 96 hour incubation (AID 488745); further: nearly all actives have a fitted effect of over 70% in size; further: potency means the concentration at half of the fitted maximal effect
Summary of the method: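 Growth of reporter-bearing P. falciparum in red cells is measured after 96 h with compound, covering two erythrocytic cycles. Luminescence from the integrated luciferase serves as the growth signal.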

[3] = Quantitative high throughput screen for delayed death inhibitors of the malarial parasite plastid, 48 hour incubation (AID 488752); further: nearly all actives have a fitted effect of over 65% in size; further: potency means the concentration at half of the fitted maximal effect
Summary of the method: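 One parasite generation (48 h, 37 C, 5% CO2) of luciferase-reporter P. falciparum in erythrocytes is run with test compound; decreased luminescence indicates inhibited growth.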

[4] = target: M-phase phosphoprotein 8 (Homo sapiens) (UniProt Q99549); experiment: qHTS Validation Assay for Inhibitors for MPP8 Chromodomain Interactions with Methylated Histone Tails (AID 488949); further: nearly all actives have a fitted effect of over 55% in size; further: potency means the concentration at half of the fitted maximal effect
Summary of the method: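 MPP8 (50 nM) was pre-bound to 50 nM biotinylated H3(1-18)K9me3 peptide in PBS pH 7.4 with 0.01% Tween-20. Compounds were then added for 30 min at room temperature, and complex disruption was read by AlphaScreen with streptavidin donor and nickel-chelate acceptor beads.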

[5] = target: Transient receptor potential cation channel subfamily V member 1 (Homo sapiens) (UniProt Q8NER1); experiment: HTS Assay for Compounds that Act as Enhancers of the Vanilloid Receptor 1 (AID 488979)
Summary of the method: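 Calcium influx kinetics via Fluo-8 (480/520 nm) in TRPV1-expressing cells, 2000/well cultured overnight at 35.5C. Compound-alone read 3 min (agonist phase), followed by EC20 capsaicin challenge for 2 min (enhancer phase).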

[6] = target: Thyrotropin receptor (Homo sapiens) (UniProt P16473); experiment: qHTS Assay for Antagonists of the Thyroid Stimulating Hormone Receptor (AID 488980); further: series mostly up to about 58 µM
Summary of the method: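 TSHR-transfected HEK293 cells (2000/well) in HEPES-buffered HBSS with 70 uM RO 20-1724 were stimulated with 4 nM TSH (EC80, final) in the presence of compound. cAMP was measured by HTRF competition after lysis and 30 min at RT.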

[7] = target: Ubiquitin carboxyl-terminal hydrolase 2 (Homo sapiens) (UniProt O75604); experiment: qHTS Validation Assay for Inhibitors of Ubiquitin-specific Protease USP2a Using CHOP2 as the Reporter (AID 463106)
Summary of the method: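 10nM USP2 core + cpd, 30min RT; add 25nM Ub-CHOP2/25nM substrate; 60min RT; FI 485/531nm. Buffer Tris pH 8.0, CaCl2, BME, CHAPS. Norm. to NEM = 100% inhibition; time-zero read flags fluorescent artifacts.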

[8] = target: Tumor susceptibility gene 101 protein (Homo sapiens) (UniProt Q99816); experiment: qHTS Validation Assay for Iinhibitors of HIV-1 Budding by Blocking the Interaction of PTAP/TSG101 (AID 485342; calls by dose curve)
Summary of the method: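 Tsg101 binding domain (10 uM) with FITC-labeled PTAP peptide (50 nM) in HEPES pH 7.5 buffer, 20 min at r.t. with compounds. Binding measured by fluorescence polarization.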

[9] = target: Beta-2 adrenergic receptor (Homo sapiens) (UniProt P07550); experiment: qHTS validation assay of beta-arrestin-biased ligands of beta2-adrenergic receptor (AID 485366)
Summary of the method: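 Arrestin-recruitment (Tango) reporter: ligand-bound beta2-AR recruits beta-arrestin, releasing tTA, which upregulates luciferase. Titrations of up to 46 microM incubated 18 hr at 37 degrees C before luminescent readout.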

[10] = target: Thioredoxin reductase 1, cytoplasmic (Rattus norvegicus) (UniProt O89049); experiment: qHTS Assay for Substrates of Mammalian Selenoprotein Thioredoxin Reductase 1 (TrxR1) (AID 488772);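 further: NADPH fluorescence in the first read after selenite addition and not the 8 min delta; series mostly up to about 57 µM; a drop in NADPH fluorescence below the no-compound background marks a TrxR1 substrate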
Summary of the method: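 Quantitative HTS in Tris-HCl buffer at pH 7.5 with EDTA and Tween-20, using rat TrxR1, 400 uM NADPH and 400 uM selenite (final). A fall in initial NADPH fluorescence relative to background marked substrate behaviour.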

[11] = target: Methanococcus maripaludis chaperonin (MmCpn) (UniProt Q6LX38); experiment: High-Throughput Screening for Modulators of Cytosolic Chaperonin Activity: MmCpn Primary Screen (AID 488978);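 further: 50 nM MmCpn enzyme hydrolysing 30 µM ATP at 37 °C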
Summary of the method: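 MmCpn at 50 nM final was preincubated 5 min at RT with compound. ATP was then added at 30 uM final for 10 min at 37 C. ADP formed was detected by Transcreener HTRF (665/590 nm).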

[12] = target: D(1A) dopamine receptor (Homo sapiens) (UniProt P21728); experiment: HTS Assay for Allosteric Agonists of the Human D1 Dopamine Receptor: Primary Screen for Agonists (AID 488981)
Summary of the method: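 Calcium flux in an inducible, force-coupled HEK293 Trex D1 line (overnight at 30 C): agonist mode is the 180 s kinetic read after compound; potentiator mode is the following 180 s read after dopamine at EC20.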

[13] = qHTS Validation Assay to Find Inhibitors of Chronic Active B-Cell Receptor Signaling (AID 485345; active means well fitted curve in the direction sought with a large enough effect in the main read-out, with a control signal flat, not every such curve was filed as active)
Summary of the method: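 Read-out: ratio of filter-corrected green (IkappaBalpha fusion) to red (native) luciferase signal in doxycycline-induced TMD8 cells after 4 h at 37C. Titration spanned 46 uM–3 nM; Data were normalised to basal cells and 10 uM MG-132 wells.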

[14] = target: Thioredoxin reductase 1, cytoplasmic (Rattus norvegicus) (UniProt O89049); experiment: qHTS Assay for Inhibitors of Mammalian Selenoprotein Thioredoxin Reductase 1 (TrxR1) (AID 488773); details: Potency: inhibition; further: nearly all actives have a fitted effect of over 40% in size; further: potency means the concentration at half of the fitted maximal effect
Summary of the method: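 Steps: enzyme (90 nM) plus NADPH (400 uM final), 5 min at ~22 deg C; compound added, 15 min; selenite (400 uM final) added; fluorescence followed for 8 min. Concentration-response curves derived from the normalized delta values.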

[15] = target: Flap endonuclease 1 (Homo sapiens) (UniProt P39748); experiment: qHTS Validation Assay for the Inhibitors of Human Flap endonuclease 1 (FEN1) (AID 488816)
Summary of the method: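 Readings taken at 0 and 15 min after starting the reaction with 50 nM (final) substrate supplied the signal. Compounds had first sat with 10 nM FEN1 reagent for 15 min at room temperature. Values come from Hill-equation concentration-response fits.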

[16] = target: Chromobox protein homolog 1 (Homo sapiens) (UniProt P83916); experiment: qHTS Validation Assay for Inhibitors of HP1-beta Chromodomain Interactions with Methylated Histone Tails (AID 488953); further: nearly all actives have a fitted effect of over 50% in size; further: potency means the concentration at half of the fitted maximal effect
Summary of the method: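 Measured as loss of AlphaScreen luminescence from streptavidin donor and nickel acceptor beads (10 ug/mL final) bridging HP1-beta and biotin-H3(1-18)K9me3, each 50 nM. Compounds met the preassembled complex for 30 min at RT.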

[17] = target: DNA polymerase III PolC-type (Bacillus subtilis (strain 168)) (UniProt P13267); experiment: qHTS Validation Assay for the Inhibitors of DNA Replication in Gram-Positive Bacteria (AID 485295);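 further: PicoGreen fluorescence of double-stranded DNA made on primed circular M13 template; series mostly up to about 57 µM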
Summary of the method: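 Reconstituted B. subtilis Pol III holoenzyme (PolC, beta clamp, SSB, primase) preincubated with compound, then M13Gori single-stranded circular template with dNTPs/NTPs added; room temperature reaction. Stopped with EDTA/PicoGreen; dsDNA fluorescence read, EDTA as full-inhibition control.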

[18] = target: ATP-dependent 6-phosphofructokinase (Trypanosoma brucei brucei) (UniProt O15648); experiment: qHTS Validation Assay to Find Inhibitors of T. brucei phosphofructokinase (AID 485368)
Summary of the method: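 Steps: substrate mix (0.5 mM F6P, 0.1 mM ATP, MgCl2, TEA pH 8.0); compound; 1.25 nM T. brucei PFK; 45 min RT; ATP depletion 10 min; ADP-to-ATP detection 10 min; luminescence read; curve fitting and classification.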

[19] = Cytometry Cell-Based qHTS for Inhibitors of the mTORC1 Signaling Pathway in MEF cells (AID 2668); further: potency means the concentration at half of the fitted maximal effect
Summary of the method: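 MEFs (Tsc2-/-, p53-/- stably expressing WT Tsc2) treated 24 h at 37 degree Celsius, fixed, stained with Alexa-488 anti-phospho-rpS6 Ser235/236 and propidium iodide; Acumen laser scanning. Reported as % positive cells, phospho-S6 normalized to PI.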

Measured: Potency

Transient receptor potential cation channel subfamily V member 1 (Homo sapiens), sequence (Q8NER1 whole entry, looked up): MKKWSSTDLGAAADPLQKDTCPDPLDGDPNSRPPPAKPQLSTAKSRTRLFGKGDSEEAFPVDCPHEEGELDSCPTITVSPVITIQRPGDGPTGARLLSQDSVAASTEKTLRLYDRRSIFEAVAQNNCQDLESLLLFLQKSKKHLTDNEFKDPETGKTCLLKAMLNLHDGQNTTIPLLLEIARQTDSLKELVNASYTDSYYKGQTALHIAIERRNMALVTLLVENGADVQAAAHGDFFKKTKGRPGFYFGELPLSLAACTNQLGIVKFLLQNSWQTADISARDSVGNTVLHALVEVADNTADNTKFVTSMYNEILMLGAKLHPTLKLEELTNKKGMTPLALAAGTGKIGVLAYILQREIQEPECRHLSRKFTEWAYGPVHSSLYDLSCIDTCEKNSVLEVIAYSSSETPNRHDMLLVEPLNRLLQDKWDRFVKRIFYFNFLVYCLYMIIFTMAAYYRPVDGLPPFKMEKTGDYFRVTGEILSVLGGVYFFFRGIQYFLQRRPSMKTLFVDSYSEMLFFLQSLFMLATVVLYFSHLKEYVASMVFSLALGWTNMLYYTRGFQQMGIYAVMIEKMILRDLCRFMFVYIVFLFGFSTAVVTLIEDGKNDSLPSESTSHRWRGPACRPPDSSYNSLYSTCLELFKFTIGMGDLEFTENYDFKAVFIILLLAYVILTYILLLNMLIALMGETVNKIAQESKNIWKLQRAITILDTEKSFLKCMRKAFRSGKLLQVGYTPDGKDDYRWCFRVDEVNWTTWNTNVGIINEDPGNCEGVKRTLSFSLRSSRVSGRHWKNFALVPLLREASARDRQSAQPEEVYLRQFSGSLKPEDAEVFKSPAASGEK
Tumor susceptibility gene 101 protein (Homo sapiens), sequence (Q99816 whole entry, looked up, the tested form may be a part): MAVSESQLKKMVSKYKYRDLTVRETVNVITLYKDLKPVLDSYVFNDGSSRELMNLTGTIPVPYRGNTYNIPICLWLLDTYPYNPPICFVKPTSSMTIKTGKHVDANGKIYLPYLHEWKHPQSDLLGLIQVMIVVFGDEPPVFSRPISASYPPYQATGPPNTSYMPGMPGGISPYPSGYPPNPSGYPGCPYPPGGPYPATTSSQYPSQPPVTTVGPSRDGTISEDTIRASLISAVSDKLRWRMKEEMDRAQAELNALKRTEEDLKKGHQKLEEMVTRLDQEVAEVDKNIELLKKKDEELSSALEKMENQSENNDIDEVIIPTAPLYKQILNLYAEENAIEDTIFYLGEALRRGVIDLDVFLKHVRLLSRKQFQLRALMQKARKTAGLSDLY
Methanococcus maripaludis chaperonin (MmCpn), sequence (Q6LX38 1-543): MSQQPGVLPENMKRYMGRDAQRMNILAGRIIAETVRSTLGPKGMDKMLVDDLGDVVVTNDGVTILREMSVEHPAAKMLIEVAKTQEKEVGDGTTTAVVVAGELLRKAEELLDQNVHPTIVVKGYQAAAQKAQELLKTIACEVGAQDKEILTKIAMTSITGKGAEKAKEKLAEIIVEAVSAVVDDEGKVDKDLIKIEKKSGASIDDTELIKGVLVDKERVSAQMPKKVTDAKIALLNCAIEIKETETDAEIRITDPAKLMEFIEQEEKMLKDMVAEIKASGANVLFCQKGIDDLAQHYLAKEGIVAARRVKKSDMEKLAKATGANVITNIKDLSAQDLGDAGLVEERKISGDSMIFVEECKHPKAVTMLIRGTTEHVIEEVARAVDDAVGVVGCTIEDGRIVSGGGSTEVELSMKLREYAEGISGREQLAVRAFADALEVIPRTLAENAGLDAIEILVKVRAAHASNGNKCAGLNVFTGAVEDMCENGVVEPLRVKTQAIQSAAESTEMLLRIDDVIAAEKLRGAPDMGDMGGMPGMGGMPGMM
D(1A) dopamine receptor (Homo sapiens), sequence (P21728 whole entry, looked up): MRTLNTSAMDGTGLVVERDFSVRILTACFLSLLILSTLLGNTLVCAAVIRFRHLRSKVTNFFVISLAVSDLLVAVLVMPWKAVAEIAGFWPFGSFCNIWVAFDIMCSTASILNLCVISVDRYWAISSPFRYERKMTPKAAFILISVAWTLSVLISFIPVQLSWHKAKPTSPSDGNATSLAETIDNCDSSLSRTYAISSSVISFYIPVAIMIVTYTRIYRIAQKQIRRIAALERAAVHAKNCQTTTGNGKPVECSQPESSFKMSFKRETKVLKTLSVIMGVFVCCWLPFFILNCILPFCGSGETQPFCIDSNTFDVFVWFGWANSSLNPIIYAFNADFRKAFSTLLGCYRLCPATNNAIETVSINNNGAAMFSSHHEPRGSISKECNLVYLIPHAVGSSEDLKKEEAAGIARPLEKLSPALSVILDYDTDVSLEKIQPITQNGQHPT
Beta-2 adrenergic receptor (Homo sapiens), sequence (P07550 whole entry, looked up): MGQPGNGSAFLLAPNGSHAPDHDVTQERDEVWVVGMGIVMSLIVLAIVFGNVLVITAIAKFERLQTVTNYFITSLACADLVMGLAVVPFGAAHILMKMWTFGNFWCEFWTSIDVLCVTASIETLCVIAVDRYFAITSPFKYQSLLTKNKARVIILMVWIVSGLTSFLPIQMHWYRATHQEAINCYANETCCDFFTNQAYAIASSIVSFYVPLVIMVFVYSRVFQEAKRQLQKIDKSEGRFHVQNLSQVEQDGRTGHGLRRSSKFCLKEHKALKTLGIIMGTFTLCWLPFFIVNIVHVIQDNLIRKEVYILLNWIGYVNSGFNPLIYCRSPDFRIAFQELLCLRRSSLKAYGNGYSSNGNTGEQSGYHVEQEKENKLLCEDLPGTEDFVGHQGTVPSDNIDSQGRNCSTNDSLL
M-phase phosphoprotein 8 (Homo sapiens), sequence (Q99549 whole entry, looked up): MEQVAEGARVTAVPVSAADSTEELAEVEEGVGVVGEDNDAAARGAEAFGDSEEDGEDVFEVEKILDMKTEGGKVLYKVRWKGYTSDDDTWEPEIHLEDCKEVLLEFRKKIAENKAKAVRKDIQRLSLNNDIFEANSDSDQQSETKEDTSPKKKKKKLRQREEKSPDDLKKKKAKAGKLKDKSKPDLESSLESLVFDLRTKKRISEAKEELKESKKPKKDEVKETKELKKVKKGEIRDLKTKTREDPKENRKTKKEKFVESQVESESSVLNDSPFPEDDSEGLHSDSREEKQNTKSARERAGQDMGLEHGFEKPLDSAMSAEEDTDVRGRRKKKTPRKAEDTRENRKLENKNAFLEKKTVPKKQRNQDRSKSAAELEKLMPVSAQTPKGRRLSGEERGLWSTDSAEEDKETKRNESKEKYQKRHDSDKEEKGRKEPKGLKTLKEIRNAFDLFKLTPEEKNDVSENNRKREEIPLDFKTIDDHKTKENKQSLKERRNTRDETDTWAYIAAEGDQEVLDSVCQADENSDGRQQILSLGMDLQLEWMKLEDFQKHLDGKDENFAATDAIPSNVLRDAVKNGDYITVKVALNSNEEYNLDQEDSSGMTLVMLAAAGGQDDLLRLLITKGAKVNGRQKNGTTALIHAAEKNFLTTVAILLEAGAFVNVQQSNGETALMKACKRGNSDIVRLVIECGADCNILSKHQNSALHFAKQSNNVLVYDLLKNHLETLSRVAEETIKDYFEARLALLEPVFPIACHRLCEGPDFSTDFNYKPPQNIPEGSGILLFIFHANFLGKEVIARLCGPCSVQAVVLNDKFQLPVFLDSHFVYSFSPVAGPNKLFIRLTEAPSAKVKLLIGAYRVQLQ
Chromobox protein homolog 1 (Homo sapiens), sequence (P83916 whole entry, looked up): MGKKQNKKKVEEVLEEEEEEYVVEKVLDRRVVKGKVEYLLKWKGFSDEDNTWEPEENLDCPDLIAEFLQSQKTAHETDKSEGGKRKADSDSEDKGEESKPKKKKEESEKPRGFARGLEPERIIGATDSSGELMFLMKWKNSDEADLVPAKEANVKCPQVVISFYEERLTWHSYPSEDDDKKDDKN
Thioredoxin reductase 1, cytoplasmic (Rattus norvegicus), sequence (O89049 whole entry, looked up): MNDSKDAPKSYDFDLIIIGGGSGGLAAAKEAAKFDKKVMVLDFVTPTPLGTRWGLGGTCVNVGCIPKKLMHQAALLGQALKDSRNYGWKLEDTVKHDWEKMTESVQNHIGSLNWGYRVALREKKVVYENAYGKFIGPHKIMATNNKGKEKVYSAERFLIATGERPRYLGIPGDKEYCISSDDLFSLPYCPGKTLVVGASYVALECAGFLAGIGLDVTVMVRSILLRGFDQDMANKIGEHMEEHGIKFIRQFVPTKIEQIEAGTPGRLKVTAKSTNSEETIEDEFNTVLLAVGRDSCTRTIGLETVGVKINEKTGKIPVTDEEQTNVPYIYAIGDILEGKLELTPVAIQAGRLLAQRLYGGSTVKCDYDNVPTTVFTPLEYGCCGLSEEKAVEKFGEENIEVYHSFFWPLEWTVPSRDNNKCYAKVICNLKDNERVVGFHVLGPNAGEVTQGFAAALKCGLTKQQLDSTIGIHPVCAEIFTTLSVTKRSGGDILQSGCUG
ATP-dependent 6-phosphofructokinase (Trypanosoma brucei brucei), sequence (O15648 whole entry, looked up): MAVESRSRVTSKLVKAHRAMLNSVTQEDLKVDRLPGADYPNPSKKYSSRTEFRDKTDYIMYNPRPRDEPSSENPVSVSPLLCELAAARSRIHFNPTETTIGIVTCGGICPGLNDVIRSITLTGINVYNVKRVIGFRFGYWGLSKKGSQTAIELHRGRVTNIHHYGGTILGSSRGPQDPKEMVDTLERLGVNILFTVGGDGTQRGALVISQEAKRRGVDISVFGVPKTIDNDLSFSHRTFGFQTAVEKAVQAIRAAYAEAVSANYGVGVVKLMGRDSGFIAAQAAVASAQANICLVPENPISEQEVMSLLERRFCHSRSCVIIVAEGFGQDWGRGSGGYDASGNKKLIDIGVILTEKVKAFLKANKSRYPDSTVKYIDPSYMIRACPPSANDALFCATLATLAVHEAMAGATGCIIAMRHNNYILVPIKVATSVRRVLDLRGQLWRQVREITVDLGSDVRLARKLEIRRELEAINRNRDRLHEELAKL

N.N.O=C(O)C1(C(=O)O)CCC1.[Pt]
active: [4] 31.6 µM
inactive: [1] | [2] | [3] | [5] | [6]

Oc1ccccc1O
inactive: [7] | [8] | [9] | [2] | [10] | [11] | [5] | [6] | [12]

CN1CCc2cc(O)c(O)cc2C(c2ccccc2)C1 (stereo not given)
not listed: [3] | [17] | [18] | [19]
inactive: all other assays above

CC(COc1ccc(/C=C/c2ccccc2)cc1)[N+](C)(C)C (stereo not given)
active: [2] 2.08 µM | [3] 3.29 µM
not listed: [1] | [19]
inactive: all other assays above

CNCC[C@H](Oc1ccc(C(F)(F)F)cc1)c1ccccc1
inactive: [7] | [17] | [8] | [9] | [10] | [14] | [15] | [4] | [11] | [6]

O=c1[nH]c2ccccc2n1CCCN1CCN(C(c2ccccc2)c2ccccc2)CC1
inactive: [1] | [2] | [3] | [5] | [6]

CN[C@H](CC(C)C)C(=O)N[C@H]1C(=O)N[C@@H](CC(N)=O)C(=O)N[C@H]2C(=O)N[C@H]3C(=O)N[C@H](C(=O)N[C@H](C(=O)O)c4cc(O)cc(O)c4-c4cc3ccc4O)[C@H](O)c3ccc(c(Cl)c3)Oc3cc2cc(c3O[C@@H]2O[C@H](CO)[C@@H](O)[C@H](O)[C@H]2O[C@H]2C[C@](C)(N)[C@H](O)[C@H](C)O2)Oc2ccc(cc2Cl)[C@H]1O
inactive: [1] | [2] | [3] | [4] | [5] | [6]

CC(=O)/C=C1\C(=O)N(C)c2ccccc21
inactive: [7] | [17] | [8] | [9] | [18] | [10] | [15] | [4] | [11]
active: [14] 29.9 µM | [16] 0.0532 µM

CC12C(=O)OC(=O)C1(C)C1CCC2O1 (stereo not given)
active: [2] 3.29 µM | [3] 4.15 µM
not listed: [1] | [6] | [13] | [15] | [18] | [19]
inactive: all other assays above

O=C1NC(=O)/C(=C/c2ccc3nccnc3c2)S1
active: [19] 16.5 µM
not listed: [1] | [2] | [3] | [5] | [6] | [13]
inactive: all other assays above
